High-throughput results as filed in PubChem.
Most compounds without a hit are left out; they make up all but 19% or so of the library.
Cycloheximide cs – counter-screen hit for Shiga toxin inhibitors, cycloheximide. cell reporter, cycloheximide protein synthesis inhibition counterscreen. max response, %. 300,000 compounds, 12% hits. AID 2314; in the data active means max response mostly above about 13%, no sharp cut-off; inactive means mostly below about 14%; further: read at 38.3 µM for the half of the compounds with a filed dose; 0% is about no effect
SARS PLpro yeast – blocks SARS-CoV papain-like protease in a yeast assay | S. cerevisiae expressing SARS-CoV PLpro, growth rescue | AID 485353 | 330,000 compounds, 0.19% hits | Potency, µM (top dose mostly 32.9 µM), inactives show top-dose activity, positive = growth rescue, actives largely listed as activators; calls by dose curve; further: potency means the concentration at half of the fitted maximal effect; 0% is about no effect; nearly all actives have a fitted effect of over 55% in size
Shiga inhibitor – blocks Shiga toxin action in Vero cells; 290,000 compounds, 9.2% hits; Vero cells, Shiga toxin protein synthesis inhibition reporter; inhibition, % at 38.7 µM; in the data active means inhibition mostly above about 28%, no sharp cut-off; inactive means mostly below about 43%; further: 0% is about no effect
AMA1-RON2 inh – AMA1-RON2 (P. falciparum) interaction inhibition; AlphaScreen AMA1-biotinylated RON2 peptide binding; Potency, µM (highest dose often 58.2 µM), for inactives: top-dose activity change, negative = inhibition, most hits filed as inhibitors; 360,000 compounds, 0.2% hits; AID 720542;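 further: potency means the concentration at half of the fitted maximal effect; 0% = vehicle wells and -100% = peptide control; nearly all actives have a fitted effect of over 45% in size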
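AMA1 (3D7) with his tag at 25 nM final met compounds first, then biotinylated RON2 peptide at 25 nM; detection used donor plus acceptor beads, 10 µg/mL apiece, read by AlphaScreen after 30 min at room temperature.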
Pf growth 48h – inhibits P. falciparum growth in the first generation, 48 h; P. falciparum luciferase growth in erythrocytes, 48 h; Potency, µM (series often up to 28.7 µM), for the others: at the top dose activity change, negative = inhibition, usual class: inhibitors; 310,000 compounds, 5.9% hits; further: potency means the concentration at half of the fitted maximal effect; on the % scale 0 is the no-effect control and ±100 the full control effect
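First compound was added to culture medium, then infected red cells at 0.1% parasitemia and 2% hematocrit (final). After incubation at 37 C under 5% CO2, luciferase detection reagent was dispensed and light output recorded.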
Pf growth 96h – P. falciparum growth inhibition at 96 hours; P. falciparum luciferase reporter growth, 96 h; Potency, µM (titrated, usually from 28.7 µM), for the others: top-dose activity change, negative = inhibition, usual class: inhibitors; 320,000 compounds, 6.9% hits; further: potency means the concentration at half of the fitted maximal effect; on the % scale 0 is the no-effect control and ±100 the full control effect
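Luminescence readout: decreased luciferase signal marks inhibited growth of reporter-expressing P. falciparum in infected red cells (2% hematocrit, 0.05% parasitemia final), exposed to compound two generations (96 h, 37 C, 5% CO2).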
* marks the source's active call; other numbers are inactive results; i = inactive; u = inconclusive; x = not tested or not shown; [ ] = remark or other dose. Unless noted, the call rests on the fitted dose curve; in most records, active means well fitted curve in the direction sought with a large enough effect; inconclusive means small, poorly fitted or top-dose-only effect, or another doubt; inactive means no such curve, though single readings can be large; an effect the other way counts as inactive or inconclusive.

SMILES | Cycloheximide cs | SARS PLpro yeast | Shiga inhibitor | AMA1-RON2 inh | Pf growth 48h | Pf growth 96h
COc1ccc(NC(=O)c2cccnc2)c(OC)c1 | 4 | 5% | -9 | 5% | x | 15µM*
CC[C@@]12C(=O)N(c3cccc(Cl)c3)C(=O)N1[C@H](c1cccc(C)c1)[C@@H]1C(=O)N(Cc3ccccc3)C(=O)[C@@H]12 | x | 1% | x | 4% | 4.7µM* | 5.2µM*
COc1ccc2c(C)cc(=O)oc2c1 | x | x | x | -5% | x | x
C=CCN1C(=O)S/C(=C\c2ccc(N3CCOCC3)cc2C)C1=O | 35* | -2% | 58 | -26% | 127% | x
CCN1C(=O)[C@H]2[C@@H](c3ccc(OC)cc3)N[C@]3(CCCN(CCC(C)C)C3=O)[C@H]2C1=O | x | x | x | 0% | x | x
O=C(NCCN1CCCCC1)c1ccc2c(c1)OCCO2 | 14* | -1% | 31 | 6% | 44% | x
COc1cc(C(=O)Nc2sc3c(c2C(=O)NCc2ccco2)CCCC3)cc(OC)c1OC | 3 | 12% | -12 | 13% | x | 1.7µM*
COc1ccc(/C=C/c2nc(-c3ccccc3O)n[nH]2)cc1OC | 20* | -29% | 23* | 77% | 48% | u
CS(=O)(=O)NC(=O)CCC/C=C\C[C@H]1C(=O)C[C@@H](O)[C@@H]1/C=C/[C@@H](O)COc1ccccc1 | -7 | x | -13 | x | x | x
Clc1cccc(N/N=C/c2ccc(N3CCOCC3)cc2)c1 | 38* | -14% | 32 | 1% | -22% | u
CC(C)CC(=O)Nc1ccnn1C1CCN(C(=O)c2ccc(Cl)cc2F)CC1 | 20 | 1% | -4 | 10% | 5% | u
CCCc1nc(Cl)c(C#N)c2c1CCCC2 | -1 | 12% | -9 | 17% | 24% | 19%
C/C(O)=C(/N=O)C(=O)Nc1ccccc1 | 9 | -5% | -10 | -2% | 1% | 12µM*
C=CCn1c(SCC(=O)Nc2nnc(CC)s2)nnc1-c1ccncc1 | 3 | 1% | 19 | -10% | 36% | 44%
COc1ccc(NC(=O)c2ccc(C)cc2)c(OC)c1 | 50* | -16% | 96* | u | 130% | 173%
Cc1ccc(S(=O)(=O)N[C@@H](Cc2ccccc2)C(=O)CCl)cc1 | 1 | -65% | -14 | u | -14% | 30%
CC1CCN(c2ccc3c(c2)S(=O)(=O)c2cccc(C(=O)NC4CCCCC4)c2C3=O)CC1 | x | 4% | x | 4% | u | 9%
COc1c(C(=O)NNC(=O)c2ccccc2Cl)csc1Br | 49* | 0% | 76* | 75% | 87% | 134%
Nc1cc(=O)[nH]c(SCc2csc(-c3ccccc3)n2)n1 | 8 | -15% | 42 | 0%[2.32 µM] | 15% | 32%
CCN(CC)c1ccc(NC(=O)COc2ccc(C#N)cc2)cc1S(=O)(=O)Nc1ccc(OC)cc1 | -7 | 14% | -8 | 15% | u | 10µM*
CCCCc1nc2cc(C(=O)N(C)CCc3cn[nH]c3)ccc2o1 | 51* | 7% | 61* | 0% | 17% | u
CC/C(=C/c1sc2ccccc2[n+]1CC)SC | 2 | -2% | -15 | -8% | u | 1.7µM*
Cc1nn(-c2ccccc2)c(Cl)c1/C=N/NC(=O)CNC(=O)c1ccccc1Cl | 18* | 5% | 23 | 13% | 28% | 1.9µM*
COC(=O)[C@]12CCCCC=C1N(CCc1ccc(OC)c(OC)c1)C(=O)[C@H](CC(=O)NCC1CCCCC1)C2 | x | x | x | -9% | x | x
O=C(N/N=C/c1sc(N2CCCCC2)nc1-c1cccs1)C1CC1 | 14 | -2% | 40 | 14% | 10µM* | 5.2µM*
SMILES | Cycloheximide cs | SARS PLpro yeast | Shiga inhibitor | AMA1-RON2 inh | Pf growth 48h | Pf growth 96h
CCCC[C@@H](CNC)NC[C@H](Cc1ccc(O)cc1)NCCc1ccc(OCC)cc1 | -4 | -6% | 1 | 70% | 2.6µM* | 0.93µM*
C/C(Cl)=C/Cc1c(C)[nH]c2c(ccc3ccccc32)c1=O | 2 | -1% | -3 | 7% | 0.19µM* | -32%
Oc1ccc2c3c1O[C@H]1c4oc5ccccc5c4C[C@@]4(O)[C@@H](C2)N(CC2CC2)CC[C@]314 | -3 | 0% | 25 | -4% | u | 4.7µM*
O=C(Nc1ccc(O)c2c(=O)cc(-c3ccccc3Cl)oc12)c1cccs1 | -8 | 1% | -2 | 1% | -23% | u
Cc1c(Cl)cccc1NC(=O)Cc1ccc([N+](=O)[O-])cc1 | 5 | 1% | 17 | 23% | u | 7%
CN1CC(=O)N(CC(=O)Nc2ccc(OCc3ccccc3)cc2)C1=O | x | -1% | x | 6% | x | x
Cc1cc(NC(=O)c2nn3cccnc3c2Cl)no1 | 40* | 20% | 34* | -3% | x | 205%
C[N+](C)(C)CCOP(=O)(O)OP(=O)([O-])OC[C@H]1O[C@@H](n2ccc(N)nc2=O)[C@H](O)[C@@H]1O | -3 | 2% | -11 | -2% | 3% | 4%
COCCn1c(COc2cccc(OC)c2)nnc1SCC(=O)NC1CCCC1 | -1 | 0% | 24 | 2% | 5% | 33%
CCC(C)c1ccccc1N1CC(C(=O)N(C)CC(=O)Nc2cccc(F)c2)CC1=O (stereo not drawn) | x | -4% | x | 10% | u | u
COc1ccc(-c2nc3n(c(=O)c2C#N)CCCS3)cc1 | 15* | -23% | 0 | -2% | x | -2%
COc1ccc(Cl)cc1NC(=O)CN(C)C(=O)Cc1ccc(-c2ccccc2)cc1 | x | -7% | x | -1% | u | u
CC(=O)Nc1nnc(-c2ccc3c(c2)CCCC3)o1 | 46* | -14% | 65* | 94% | x | u
Cc1c(C(=O)N/N=C/c2cccnc2)nnn1-c1nonc1N | 0 | 5% | 19 | 3% | -9% | 24%
CCN(CC)S(=O)(=O)c1ccc(N2CCOCC2)c(NC(=O)c2ccccc2)c1 | 7 | 16% | -12 | -10% | u | u
O=C(Nc1nc(-c2cccs2)cs1)c1cccc(S(=O)(=O)N2CCCCCC2)c1 | 21* | 5% | 99* | 42% | -21% | x
CC(C)(C)C(=O)Nc1cc2nn(-c3ccccc3)nc2cc1Cl | 47* | 5% | 86* | 37% | x | 5%
O=C(NNc1ncnc2c1cnn2-c1ccc(F)cc1)c1cccs1 | -10 | 5% | 11 | 103% | -19% | u
CCN(C1CCCCC1)S(=O)(=O)c1ccc(S(=O)(=O)N2CCN(CCC#N)CC2)cc1 | 0 | -5% | 14 | -4% | u | 6.6µM*
Cc1ccn2cc(CNS(=O)(=O)c3ccc(Cl)s3)nc2c1 | 11 | 4% | 22 | 38% | x | u
COc1ccc(-c2nc(N)ncc2-c2csc(C)n2)c(O)c1OC | -9 | 3% | -5 | 13% | -2% | 19%
